Hits are enriched below; roughly 22% of the tested compounds scored in any of these assays.
Shiga inhibitor = A qHTS for Small Molecule Inhibitors of Shiga Toxin; Vero cells, Shiga toxin protein synthesis inhibition reporter; inhibition, % at 38.7 µM; 9.2% of 290,000 active; AID 2315, 2010; in the data active = inhibition mostly above about 28%, no sharp cut-off; inactive = mostly below about 43%; also: 0% is about no effect
Pf growth 48h = Primary qHTS for delayed death inhibitors of the malarial parasite plastid, 48 hour incubation. P. falciparum luciferase growth in erythrocytes, 48 h. 5.9% of 310,000 active. Potency, µM (top dose mostly 28.7 µM), for the others: at the top dose activity change, negative = inhibition, most hits filed as inhibitors; also: potency is read from the fitted curve at half-maximal effect; % is scaled to controls: 0 for no effect and ±100 for the full control effect
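Luminescence readout; reporter = integrated firefly luciferase in P. falciparum. RBC culture at 2% hematocrit, 0.1% parasitemia final, 37 C/5% CO2; decreased signal taken as growth inhibition.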
LmPK inhibitor = qHTS Assay for Inhibitors of Leishmania Mexicana Pyruvate Kinase (LmPK); Q27686; purified LmPK, Kinase-Glo ATP luminescence, 1 h; Potency, µM (highest dose often 57.5 µM), without a hit: top-dose activity change, negative = inhibition, usual class: inhibitors; 0.37% of 290,000 active; also: potency is read from the fitted curve at half-maximal effect; % is scaled to controls: 0 for no effect and ±100 for the full control effect
Target sequence (Q27686 whole entry, looked up): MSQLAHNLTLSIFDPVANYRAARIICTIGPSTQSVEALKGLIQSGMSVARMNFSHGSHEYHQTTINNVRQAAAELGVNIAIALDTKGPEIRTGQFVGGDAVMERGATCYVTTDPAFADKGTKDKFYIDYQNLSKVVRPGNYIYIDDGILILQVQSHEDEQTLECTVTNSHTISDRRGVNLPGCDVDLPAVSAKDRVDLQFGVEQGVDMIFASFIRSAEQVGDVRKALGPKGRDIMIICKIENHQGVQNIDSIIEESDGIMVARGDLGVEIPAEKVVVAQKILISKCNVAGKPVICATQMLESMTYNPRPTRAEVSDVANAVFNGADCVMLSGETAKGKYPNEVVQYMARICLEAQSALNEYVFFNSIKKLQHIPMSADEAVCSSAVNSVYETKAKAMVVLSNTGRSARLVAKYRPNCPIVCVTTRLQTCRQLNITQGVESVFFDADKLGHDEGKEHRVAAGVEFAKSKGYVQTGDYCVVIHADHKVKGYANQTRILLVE
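ATP generated from ADP (0.1 mM) and PEP (0.5 mM) by 0.1 nM LmPK over 1 h at room temperature (pH 7.2 imidazole buffer) was detected by coupled luciferase luminescence. Values were normalized to uninhibited and no-enzyme wells.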
CHX counter = Cycloheximide Counterscreen for Small Molecule Inhibitors of Shiga Toxin. 12% of 300,000 active. max response, %. AID 2314, 2010. cell reporter, cycloheximide protein synthesis inhibition counterscreen; in the data active = max response mostly above about 13%, no sharp cut-off; inactive = mostly below about 14%; also: read at 38.3 µM for the half of the compounds with a filed dose; 0% is about no effect
Pf growth 96h = Primary qHTS for delayed death inhibitors of the malarial parasite plastid, 96 hour incubation. Potency, µM (series often up to 28.7 µM), for inactives: top-dose activity change, negative = inhibition, usual class: inhibitors. P. falciparum luciferase reporter growth, 96 h. 6.9% of 320,000 active. AID 504834, 2011; also: potency is read from the fitted curve at half-maximal effect; % is scaled to controls: 0 for no effect and ±100 for the full control effect
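Readout is luminescence from an integrated firefly luciferase in P. falciparum. Red cells, 2% hematocrit and 0.05% parasitemia final, were cultured with compound through two parasite generations (96 hours) at 37 C, 5% CO2.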
An asterisk follows results filed as active; i = inactive; ? = inconclusive; . = no result given; [ ] = dose if it differs, or a comment. Unless noted, calls follow the shape of the dose curve; as a rule, active = well fitted inhibition curve with a large enough effect; inconclusive = small, poorly fitted or top-dose-only effect, or another doubt; inactive = no such curve, though single readings can be large or run the other way.

SMILES	Shiga inhibitor	Pf growth 48h	LmPK inhibitor	CHX counter	Pf growth 96h
Cc1ccc(CN2C(=O)CCC2C(=O)NCCN(CC(C)C)CC(C)C)cc1 (stereo not drawn)	34.9	?	3.2%	25.9*	?
O=C(CSc1cccc2cccc(Cl)c12)NC1=NCCS1	36.0	1.2%	11.1%	14.7	-15.1%
OCCC1CCCCN1CC(O)COCc1ccc(Cl)cc1 (stereo not drawn)	-6.6	5.0%	-4.8%	-1.9	15.4%
CC(NC(=O)c1csc2ccccc12)C1CCCO1 (stereo not drawn)	62.9*	38.2%	-3.9%	32.2*	.
C=CCNC1=C2C[C@@H](C)C[C@H](OC)[C@H](O)[C@@H](C)/C=C(\C)[C@H](OC(N)=O)[C@@H](OC)/C=C/C=C(\C)C(=O)NC(=CC1=O)C2=O	i	.	.	-5.7	.
Cc1cccc([C@@H]2[C@@H]3C(=O)N(Cc4ccccc4)C(=O)[C@@H]3[C@]3(Cc4ccc(Cl)cc4)C(=O)N(c4ccc(Br)cc4)C(=O)N23)c1	-0.1	?	-1.7%	-1.0	8.28µM*
Cn1c(N)c(C(=O)CSc2ccccn2)c(=O)n(C)c1=O	47.4*	67.4%	-2.4%	15.1	9.9%
N#Cc1ccc(CSc2ccccn2)c(Cl)c1	117.1	?	-0.1%	24.8*	2.5%
Cc1nn(C)c(Cl)c1C(=O)NCC(=O)NCc1ccccc1	25.4	i	2.6%	2.3	10.4%
C/C(=N\NC(=O)c1ccncc1)c1cccc(NC(=O)c2ccc(C(C)(C)C)cc2)c1	65.8*	58.5%	-1.1%	27.0*	-14.2%
Cc1occc1C(=O)N/N=C/c1ccccc1[N+](=O)[O-]	64*	111%	14µM*	62*	154%
CC1CCC[C@H](O)CCCCCc2cc(O)cc(O)c2C(=O)O1 (stereo partly drawn)	-11.3	?	7.4%	-8.4	?
CCOC(=O)c1nnn(CC(=O)N2N=C(c3cccc4ccccc34)CC2c2ccccc2)c1C(=O)OCC (stereo not drawn)	-1.9	9.28µM*	1.9%	-2.7	?
CCOc1ccc(CCNC(=O)c2cc3c(s2)CS(=O)(=O)C3)cc1OCC	-4.7	?	5.3%	-0.9	24.6%
COc1ccc(-c2cc(C(=O)Nc3ccc(F)cc3F)no2)cc1	1.3	.	1.7%	-0.6	?
COc1cc(OC)c(CN2CCCN(C)CC2)cc1Br	.	-1.2%	2.3%	-1.3	?
CCN(CC)c1ccc(/C=c2\sc3nc4ccccc4n3c2=O)c(O)c1	38.0*	8.28µM*	-0.1%	18.6	10.4µM*
CCOc1ccc2c(c1)C(C)=CC(C)(C)N2S(=O)(=O)c1ccc(F)cc1	.	-16.1%	7.4%	-1.1	?
CC(C)(C)c1nnc(N/N=C/c2ccccc2O)n(N)c1=O	-1.8	3.29µM*	1.0%	-2.5	?
CCn1c(SCC(=O)Nc2nc3c(s2)CCCC3)nnc1-c1ccccc1	11.7	2.08µM*	5.5%	-4.1	13.3%
Cc1cc(NC(=O)C2CCCN(S(=O)(=O)c3cccc4nonc34)C2)ccc1Br (stereo not drawn)	-11.2	.	.	-9.7	.
COc1ncnc2c1cnn2-c1ccccc1	81.1*	75.4%	-5.9%	36.9*	110.1%
COc1ccc(-n2c(COc3ccccc3)n[nH]c2=S)cc1	.	-16.6%	5.1%	1.8	?
COc1ccc(CNC(=O)c2cc3ccccc3oc2=O)cc1	2.6	29.6%	-5.3%	-2.3	151.5%
CC1CN(C(=O)c2ccc(COc3ccccc3Cl)o2)CC(C)O1 (stereo not drawn)	-3.3	6.8%	-1.6%	2.0	10.6%
SMILES	Shiga inhibitor	Pf growth 48h	LmPK inhibitor	CHX counter	Pf growth 96h
Cn1nc(-c2ccc(C(=O)Nc3cccc(Cl)c3)cc2)c2ccccc2c1=O	-2.0	.	1.0%	-3.1	3.29µM*
O=C(Nc1ccc(Cl)c(Cl)c1)NC1CCS(=O)(=O)C1 (stereo not drawn)	-12.2	13.8%	2.9%	2.7	48.4%
CCOc1cc(NC(=O)c2ccco2)c(OCC)cc1NC(=O)c1ccco1	-6.8	?	-10.1%	-6.4	12.9%
COc1ccc(S(=O)(=O)N(C)c2ccc(C(=O)N3CCCC3)cc2)cc1	13.9	0.1%	-1.7%	-6.5	?
Cc1ccc(NC(=O)N2Cc3ccccc3CC2C(=O)NC(C)(C)C)cc1 (stereo not drawn)	13.8	-23.1%	-9.3%	-3.3	?
CC1CCc2sc3ncnc(N4CCN(CCO)CC4)c3c2C1 (stereo not drawn)	.	-5.4%	1.9%	-5.9	?
COc1ccc(SCCC(=O)NCc2ccncc2)cc1	-7.4	27.7%	2.2%	-0.6	13.0%
Cc1ccc(S(=O)(=O)N(C)c2ccc(OC(C)C(=O)N3CCCC3)cc2)cc1C (stereo not drawn)	.	11.7µM*	.	.	?
CCOC(=O)C(C(=O)OCC)C(Nc1ccc(Br)cc1)c1ccccc1 (stereo not drawn)	-30.4	9.3%	0.3%	-1.9	25.0%
COc1ccc(CN2CCN(C(=O)c3ccc(S(=O)(=O)N4CCCCCC4)cc3)CC2)cc1	.	10.4µM*	.	.	?
CCCCC/C=C\C/C=C\C/C=C\C/C=C\CCCC(=O)N(Cc1ccc(O)c(Cl)c1)Cc1ccc(O)c(Cl)c1	62.8*	.	.	39.6	.
O=C(NCc1cccs1)c1csc2ccccc12	32.7	63.5%	2.8%	25.0*	49.8%
CCCOc1ccc(/C=C/C(=O)OCC(=O)N(C)c2c(N)n(Cc3ccccc3)c(=O)[nH]c2=O)cc1OCC	.	-10.7%	.	.	?
Cc1c(N2C(=O)c3cccc4cccc(c34)C2=O)cnn1C	-4.5	17.3%	-0.7%	-2.2	28.4%
CCCCCCCCCCCCCCCC(=O)NCCc1c[nH]c2ccccc12	-14.4	?	6.7%	-1.1	2.4%
O=C(c1cc(-c2ccco2)on1)N1CCN(C(c2ccccc2)c2ccccc2)CC1	32.9	11.7µM*	-1.1%	1.5	24.7%
CCOc1nc(-c2ccccc2)ccc1-c1noc(-c2cccs2)n1	-6.7	?	2.5%	-2.7	?
Cc1cccc(-n2c(C)cc(C=C(C#N)C#N)c2C)c1	-11.0	-5.6%	-1.9%	7.3	?
Oc1cc2c(cc1CN1CCN(c3ccccc3F)CC1)OCO2	13.8	9.28µM*	13.1%	-0.8	?
Cc1cccc(N2CCN(C(=O)c3cc4cc(F)ccc4[nH]3)CC2)c1C	66.6	1.65µM*	-2.3%	3.0	13.1µM*
Cc1cccc(OC(C)C(=O)NC2CCS(=O)(=O)C2)c1C (stereo not drawn)	-10.2	11.1%	-3.9%	-2.3	?
CC(C)(C)N1CC(c2nc3ccccc3n2CCOc2ccccc2)CC1=O (stereo not drawn)	-12.1	.	0.4%	-2.9	5.86µM*
CCOC(=O)c1csc(NC(=O)c2ccc(OCC)cc2)n1	94.5*	i	1.3%	38.1*	467.8%
O=C(O)[C@H]1C(=CCO)O[C@H]2CC(=O)N12	.	2.8%	.	.	14.6%
Cc1ccc(NC(=S)NCc2ccc3c(c2)cc(C)n3C)c(C)c1	25.7	?	-2.7%	5.1	?
CC(c1ccccc1)N1C(=O)c2ccccc2C1O (stereo not drawn)	-27.6	.	12.3%	-1.5	.
